In the supplement of paper PMC10849652:
The full data set covers some 7,900 targets. This sample favours those with a hit. About 0.6% of all pairs of compound and target were hits. A number with no mark means an inactive call.

Tests used:
Assay in all cases: log2 fold change, soluble protein after heating vs DMSO (PISA); higher = thermal stabilisation; K562 cells, 10 uM, 30 min; active = over 0.2 and 3.5 SD of the protein, either way, in both replicates (recomputed)
[1] = compound: CS(=O)(=O)c1ccc(-c2cnc(N)c(C(=O)Nc3ccccc3)n2)cc1
Outline: (§1)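 Soluble protein was quantified by TMTpro 16plex LC-MS/MS after channel sums were equalised. It was obtained as the supernatant after 21,000xg for 90 min from pooled aliquots of K562 cells (2×10^6 cells/mL, 10 μM compound, 30 min) heated for 3 min across 48°C-58°C and extracted in PBS with 0.5% NP-40 at 4°C. Thermal stability values are relative to control samples and come from duplicates. They are given as log2 fold changes.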

crizotinib = compound: C[C@@H](Oc1cc(-c2cnn(C3CCNCC3)c2)cnc1N)c1c(Cl)ccc(F)c1Cl [crizotinib]
Outline: as §1

[2] = compound: C[C@@H]1COCCN1C2=NC(=NC(=C2)C3(CC3)S(=O)(=O)C)C4=C5C=CNC5=CC=C4
Outline: as §1

[3] = compound: C[C@H](C1=CC=C(C=C1)C(=O)NC2=C3C=CNC3=NC=C2)N
Outline: as §1

duvelisib = compound: C[C@H](Nc1ncnc2nc[nH]c12)c1cc2cccc(Cl)c2c(=O)n1-c1ccccc1 [duvelisib]
Outline: as §1

gandotinib = compound: Cc1cc(Nc2cc(CN3CCOCC3)c3nc(C)c(Cc4ccc(Cl)cc4F)n3n2)n[nH]1 [gandotinib]
Outline: as §1

tozasertib = compound: Cc1cc(Nc2cc(N3CCN(C)CC3)nc(Sc3ccc(NC(=O)C4CC4)cc3)n2)n[nH]1 [tozasertib]
Outline: as §1

[4] = compound: Cc1cc(SCc2sc(-c3ccc(C(F)(F)F)cc3)nc2C)ccc1OCC(=O)O
Outline: as §1

doramapimod = compound: Cc1ccc(-n2nc(C(C)(C)C)cc2NC(=O)Nc2ccc(OCCN3CCOCC3)c3ccccc23)cc1 [doramapimod]
Outline: as §1

ispinesib = compound: Cc1ccc(C(=O)N(CCCN)[C@@H](c2nc3cc(Cl)ccc3c(=O)n2Cc2ccccc2)C(C)C)cc1 [ispinesib]
Outline: as §1

bafetinib = compound: Cc1ccc(NC(=O)c2ccc(CN3CC[C@H](N(C)C)C3)c(C(F)(F)F)c2)cc1Nc1nccc(-c2cncnc2)n1 [bafetinib]
Outline: as §1

[5] = compound: Cc1cccc(CC(=O)N2CCc3c2ccc(-c2cn(C)c4ncnc(N)c24)c3F)n1
Outline: as §1

nilotinib = compound: Cc1cn(-c2cc(NC(=O)c3ccc(C)c(Nc4nccc(-c5cccnc5)n4)c3)cc(C(F)(F)F)c2)cn1 [nilotinib]
Outline: as §1

[6] = compound: Cc1nc(Nc2n[nH]c3c2CN(C(=O)N[C@H](CN(C)C)c2ccccc2)C3(C)C)c2sccc2n1
Outline: as §1

dasatinib = compound: Cc1nc(Nc2ncc(C(=O)Nc3c(C)cccc3Cl)s2)cc(N2CCN(CCO)CC2)n1 [dasatinib]
Outline: as §1

[7] = compound: Cc1ncc(-c2ccnc(Nc3ccc(S(C)(=O)=O)cc3)n2)n1C(C)C
Outline: as §1

[8] = compound: Cn1cc(-c2ccc3c(c2)CCN3C(=O)Cc2cccc(C(F)(F)F)c2)c2c(N)ncnc21
Outline: as §1

[9] = compound: Cn1cc(-c2ccc3nnc(C(F)(F)c4ccc5ncccc5c4)n3n2)cn1
Outline: as §1

tipifarnib = compound: Cn1cncc1[C@@](N)(c1ccc(Cl)cc1)c1ccc2c(c1)c(-c1cccc(Cl)c1)cc(=O)n2C [tipifarnib]
Outline: as §1

mubritinib = compound: FC(F)(F)c1ccc(/C=C/c2nc(COc3ccc(CCCCn4ccnn4)cc3)co2)cc1 [mubritinib]
Outline: as §1

Sequence of UniProt Q9BRT3 (Q9BRT3 whole entry, looked up): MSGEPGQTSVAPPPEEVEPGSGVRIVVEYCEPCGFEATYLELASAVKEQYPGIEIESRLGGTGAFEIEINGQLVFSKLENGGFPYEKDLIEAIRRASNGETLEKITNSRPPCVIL
Sequence of UniProt O14880 (O14880 whole entry, looked up): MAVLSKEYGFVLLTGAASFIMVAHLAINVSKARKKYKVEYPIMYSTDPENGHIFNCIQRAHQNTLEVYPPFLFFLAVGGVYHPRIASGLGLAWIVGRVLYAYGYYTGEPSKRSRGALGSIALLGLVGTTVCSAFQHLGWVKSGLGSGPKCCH
Sequence of UniProt O43318 (O43318 whole entry, looked up): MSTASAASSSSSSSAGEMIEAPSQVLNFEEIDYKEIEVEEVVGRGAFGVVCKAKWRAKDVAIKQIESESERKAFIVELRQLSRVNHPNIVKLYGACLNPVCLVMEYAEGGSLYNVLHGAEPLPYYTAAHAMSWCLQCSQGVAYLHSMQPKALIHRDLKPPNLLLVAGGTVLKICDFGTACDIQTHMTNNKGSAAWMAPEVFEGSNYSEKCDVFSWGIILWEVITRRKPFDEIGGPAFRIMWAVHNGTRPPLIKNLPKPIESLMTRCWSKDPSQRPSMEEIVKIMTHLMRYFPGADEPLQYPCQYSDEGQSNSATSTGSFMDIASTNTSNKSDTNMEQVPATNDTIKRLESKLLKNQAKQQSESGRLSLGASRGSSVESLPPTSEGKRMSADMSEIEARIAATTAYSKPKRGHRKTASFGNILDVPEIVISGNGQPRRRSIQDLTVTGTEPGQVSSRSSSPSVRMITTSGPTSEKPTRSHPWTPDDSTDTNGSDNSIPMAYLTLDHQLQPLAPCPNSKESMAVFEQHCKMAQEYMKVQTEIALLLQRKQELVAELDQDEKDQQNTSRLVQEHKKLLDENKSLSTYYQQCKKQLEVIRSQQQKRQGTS
Sequence of UniProt Q8IWB1 (Q8IWB1 whole entry, looked up): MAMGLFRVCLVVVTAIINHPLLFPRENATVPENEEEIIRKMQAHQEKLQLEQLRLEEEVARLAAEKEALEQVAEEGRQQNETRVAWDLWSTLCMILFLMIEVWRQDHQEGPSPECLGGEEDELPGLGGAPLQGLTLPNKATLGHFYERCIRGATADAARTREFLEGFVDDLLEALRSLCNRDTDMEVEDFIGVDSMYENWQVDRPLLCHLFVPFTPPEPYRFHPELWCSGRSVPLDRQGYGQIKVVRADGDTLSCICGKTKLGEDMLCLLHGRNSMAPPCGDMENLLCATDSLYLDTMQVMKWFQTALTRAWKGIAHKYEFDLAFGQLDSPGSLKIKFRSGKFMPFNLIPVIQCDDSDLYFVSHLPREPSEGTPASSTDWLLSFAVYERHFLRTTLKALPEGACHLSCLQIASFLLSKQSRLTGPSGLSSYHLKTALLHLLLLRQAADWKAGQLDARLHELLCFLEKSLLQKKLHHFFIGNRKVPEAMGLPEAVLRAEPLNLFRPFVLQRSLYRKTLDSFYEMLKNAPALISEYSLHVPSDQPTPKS
Sequence of UniProt Q9HCC0 (Q9HCC0 whole entry, looked up): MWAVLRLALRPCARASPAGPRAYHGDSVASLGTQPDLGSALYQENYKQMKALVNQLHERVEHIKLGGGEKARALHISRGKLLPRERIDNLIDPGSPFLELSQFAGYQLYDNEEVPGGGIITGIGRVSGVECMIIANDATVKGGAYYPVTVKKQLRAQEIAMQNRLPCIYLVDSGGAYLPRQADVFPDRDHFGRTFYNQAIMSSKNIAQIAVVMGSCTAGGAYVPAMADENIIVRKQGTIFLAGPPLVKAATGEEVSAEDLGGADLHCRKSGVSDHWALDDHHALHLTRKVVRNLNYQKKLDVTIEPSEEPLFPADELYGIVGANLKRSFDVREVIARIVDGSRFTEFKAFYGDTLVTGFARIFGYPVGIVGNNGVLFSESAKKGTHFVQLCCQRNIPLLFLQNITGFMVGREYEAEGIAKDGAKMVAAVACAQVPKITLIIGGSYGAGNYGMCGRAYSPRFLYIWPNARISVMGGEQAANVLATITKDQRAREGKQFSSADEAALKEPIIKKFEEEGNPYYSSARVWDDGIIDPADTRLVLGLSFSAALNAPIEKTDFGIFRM
Sequence of UniProt Q14624 (Q14624 whole entry, looked up): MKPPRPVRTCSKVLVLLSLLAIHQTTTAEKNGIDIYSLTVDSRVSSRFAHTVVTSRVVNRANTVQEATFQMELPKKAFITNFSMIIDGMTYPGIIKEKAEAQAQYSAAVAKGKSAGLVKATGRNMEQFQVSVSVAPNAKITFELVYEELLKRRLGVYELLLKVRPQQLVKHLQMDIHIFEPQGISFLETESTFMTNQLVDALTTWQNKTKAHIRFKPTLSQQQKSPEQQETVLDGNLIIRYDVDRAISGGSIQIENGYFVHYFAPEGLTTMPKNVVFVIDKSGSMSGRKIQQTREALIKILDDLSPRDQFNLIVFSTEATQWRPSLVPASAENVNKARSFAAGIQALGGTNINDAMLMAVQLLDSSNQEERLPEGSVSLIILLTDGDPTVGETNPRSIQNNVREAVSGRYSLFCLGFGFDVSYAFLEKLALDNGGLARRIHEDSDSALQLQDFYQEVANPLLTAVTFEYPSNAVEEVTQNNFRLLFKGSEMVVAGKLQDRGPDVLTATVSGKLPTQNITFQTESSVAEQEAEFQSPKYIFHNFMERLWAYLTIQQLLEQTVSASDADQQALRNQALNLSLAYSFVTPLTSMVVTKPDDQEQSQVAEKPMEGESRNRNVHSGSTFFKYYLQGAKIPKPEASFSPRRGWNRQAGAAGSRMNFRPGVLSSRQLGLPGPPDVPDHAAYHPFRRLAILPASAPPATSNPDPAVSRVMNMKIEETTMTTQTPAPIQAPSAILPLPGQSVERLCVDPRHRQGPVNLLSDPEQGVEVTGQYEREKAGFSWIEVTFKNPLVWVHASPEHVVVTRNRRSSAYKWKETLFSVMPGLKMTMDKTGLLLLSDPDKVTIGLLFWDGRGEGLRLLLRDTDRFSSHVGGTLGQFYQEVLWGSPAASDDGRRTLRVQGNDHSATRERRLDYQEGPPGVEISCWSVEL
Sequence of UniProt Q9H0B6 (Q9H0B6 whole entry, looked up): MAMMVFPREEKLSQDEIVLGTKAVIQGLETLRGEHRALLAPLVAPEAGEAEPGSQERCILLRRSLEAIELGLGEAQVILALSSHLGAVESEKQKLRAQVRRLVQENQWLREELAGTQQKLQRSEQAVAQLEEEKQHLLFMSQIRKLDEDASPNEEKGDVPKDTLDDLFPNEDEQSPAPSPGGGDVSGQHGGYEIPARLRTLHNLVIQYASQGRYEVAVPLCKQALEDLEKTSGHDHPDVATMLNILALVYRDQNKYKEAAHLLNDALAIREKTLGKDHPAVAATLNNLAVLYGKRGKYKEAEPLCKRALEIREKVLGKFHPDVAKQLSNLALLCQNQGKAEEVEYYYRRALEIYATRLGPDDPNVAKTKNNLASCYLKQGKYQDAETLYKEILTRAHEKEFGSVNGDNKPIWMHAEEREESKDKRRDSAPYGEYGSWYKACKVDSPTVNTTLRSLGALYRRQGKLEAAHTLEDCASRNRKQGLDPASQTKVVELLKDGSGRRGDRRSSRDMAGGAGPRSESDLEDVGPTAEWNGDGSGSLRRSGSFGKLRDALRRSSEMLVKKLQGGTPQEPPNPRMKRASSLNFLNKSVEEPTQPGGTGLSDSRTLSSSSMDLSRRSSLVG

| Target | log2 fold change [1] | log2 fold change (crizotinib) | log2 fold change [2] | log2 fold change [3] | log2 fold change (duvelisib) | log2 fold change (gandotinib) | log2 fold change (tozasertib) | log2 fold change [4] | log2 fold change (doramapimod) | log2 fold change (ispinesib) | log2 fold change (bafetinib) | log2 fold change [5] | log2 fold change (nilotinib) | log2 fold change [6] | log2 fold change (dasatinib) | log2 fold change [7] | log2 fold change [8] | log2 fold change [9] | log2 fold change (tipifarnib) | log2 fold change (mubritinib) |
| --- | --- | --- | --- | --- | --- | --- | --- | --- | --- | --- | --- | --- | --- | --- | --- | --- | --- | --- | --- | --- |
| MIEN1 (UniProt Q9BRT3) | 0.03 | 0.152 | 0.314 (active) | -0.193 | 0.208 | 0.026 | 0.12 | 0.032 | 0.029 | 0.235 | 0.023 | -0.013 | -0.029 | -0.037 | -0.041 | -0.08 | 0.08 | 0.139 | 0.083 | 0.018 |
| ITPRIP (UniProt Q8IWB1) | -0.002 | 0.056 | 0.012 | -0.039 | 0.005 | -0.049 | 0.045 | 0.038 | 0.062 | -0.037 | -0.126 | -0.016 | -0.109 | 0.035 | -0.041 | -0.08 | 0.073 | 0.012 | -0.007 | 0.061 |
| KPNA6 (UniProt O60684) | -0.01 | -0.11 | -0.011 | 0.138 | 0 | -0.028 | 0.046 | 0.07 | 0.046 | -0.202 | -0.071 | 0.078 | -0.054 | -0.038 | -0.067 | 0.003 | -0.098 | -0.015 | -0.033 | -0.067 |
| MAP3K7 (UniProt O43318) | 0.093 | -0.193 | -0.035 | 0.135 | 0.08 | -0.036 | -0.011 | 0.118 | -0.001 | -0.029 | 0.029 | 0.085 | -0.105 | -0.028 | -0.038 | 0.059 | -0.095 | -0.026 | -0.064 | 0.046 |
| KLC2 (UniProt Q9H0B6) | 0.012 | -0.131 | 0.008 | -0.007 | 0.059 | -0.079 | -0.004 | 0.047 | -0.002 | -0.062 | 0.013 | 0.018 | -0.049 | -0.388 (active) | -0.07 | 0.025 | 0.05 | 0.046 | 0.031 | 0.009 |
| ITIH4 (UniProt Q14624) | -0.107 | -0.102 | 0.129 | -0.005 | 0.103 | -0.387 | -0.033 | -0.031 | -0.291 | -0.402 | -0.319 | 0.117 | -0.259 | 0.194 | 0.039 | 0.225 | 0.148 | 0.114 | -0.038 | -0.134 |
| MCCC2 (UniProt Q9HCC0) | -0.004 | 0.028 | 0.027 | -0.053 | 0.054 | 0.051 | -0.011 | -0.022 | 0 | 0.047 | -0.047 | -0.062 | 0.035 | -0.012 | 0.058 | -0.047 | 0.04 | 0.028 | -0.005 | -0.015 |
| MGST3 (UniProt O14880) | 0.058 | 0.119 | -0.013 | -0.075 | -0.002 | -0.006 | -0.018 | -0.054 | -0.031 | 0.03 | -0.085 | -0.002 | 0.01 | 0.012 | 0.069 | -0.056 | 0.004 | -0.026 | 0.019 | -0.094 |
